# Bioassay records (PubChem BioAssay)
# IL2 activator: qHTS of IL-2 Activators | IL-2 activation reporter assay, cell-based qHTS; stimulated with anti-CD3/CD4/CD28 beads; in transgenic mouse T cells | AID 652025, 2013 | 360,000 compounds, 0.065% hits | activation, % (series mostly up to about 46 µM); in the data active = activation above about 50%; inconclusive = mostly about 30% to 49%; also: 0% is about no effect
#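 EGFP and DsRed fluorescence is measured by plate cytometry in unstimulated transgenic mouse T cells exposed to compound for 60 minutes, then stimulated 18 hours at 37 degrees C with anti-CD3/anti-CD4 beads plus anti-CD28.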
# TCR act: Activators of T cell receptors: qHTS campaign | AID 504894, 2011 | Potency, µM (top dose mostly 9.22 µM), for the others: at the top dose activation of IL-2 secretion, usual class: activators | 330,000 tested, under 10 active | primary human leukocytes, anti-CD3, IL-2 HTRF, 48 h; also: % of control where 0% means no effect
#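 48 hr co-incubation of compounds, a-CD3 beads and primary human leukocytes; IL-2 quantified homogeneously by HTRF with anti-IL-2 K and d2 conjugates.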
# p53 reactivation: qHTS assay for re-activators of p53 using a Luc reporter | H1299 p53-A138V BP100-luciferase reporter, luminescence, 24 h | Potency, µM (titrated, usually from 92.2 µM), for the others: top-dose activity change, positive = activation, most hits filed as activators | 320,000 compounds, 0.063% hits; also: potency is read from the fitted curve at half-maximal effect; % of control where 0% means no effect; nearly all actives have a fitted effect of over 45% in size
#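 p53-null H1299 cells stably carrying temperature-sensitive p53-A138V and a BP100-luciferase reporter were pinned with compounds (4-point, 1:5 series) and held 24 hrs at 37 deg C. Luminescence was read 10 min after detection reagent.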
# BRCA1 expr up: qHTS Assay to Identify Small Molecule Activators of BRCA1 Expression | Potency, µM (highest dose often 46.1 µM), without a hit: top-dose activation, usual class: activators | 380,000 compounds, 1.1% hits | MCF7-BRCA1-FFLuc reporter, luminescence, 48 h; response scale: scaled: vehicle 0%, 10 µM genistein 100% | AID 624202, 2012; also: potency is read from the fitted curve at half-maximal effect; nearly all actives have a fitted effect of over 80% in size
#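 Luminescence from a BRCA1-driven firefly luciferase in MCF7 cells was read after 48 h compound exposure at 37 C. Data normalized against DMSO and a 10microM genistein activation control, then curve-fitted across the titration.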
# uPA generation: qHTS for Inhibitors of Cell Surface uPA Generation; cell surface uPA generation assay, qHTS; Potency, µM (top dose mostly 38.3 µM), for the others: top-dose activity change, negative = inhibition, actives largely listed as inhibitors; 330,000 compounds, 0.31% hits; active = well fitted inhibition curve with a large enough effect; inconclusive = small, poorly fitted or top-dose-only effect; inactive = no such curve, though single readings can be large or run the other way; tested in mouse RAW 264.7 cells; also: potency is read from the fitted curve at half-maximal effect; % is scaled to controls: 0 for no effect and ±100 for the full control effect; nearly all actives have a fitted effect of over 55% in size
# * = called active by the depositor; ? = inconclusive; / = not tested or not shown; ! = repeats disagree; [ ] = another dose, or the depositor's remark. Hits are enriched below; roughly 1.4% of the tested compounds scored in any of these assays. Unless noted, calls follow the shape of the dose curve; as a rule, active = well fitted curve in the direction sought with a large enough effect; inconclusive = small, poorly fitted or top-dose-only effect, or another doubt; inactive = no such curve, though single readings can be large; an effect the other way counts as inactive or inconclusive.
SMILES,IL2 activator,TCR act,p53 reactivation,BRCA1 expr up,uPA generation
O=C(Nc1ccc(Cl)cc1Cl)C1=Cc2ccccc2OC1,0.1,-0.7%,?,10µM*,-1.7%
CCN(CC)c1ccc(-n2nc3cc(C)c(NC(=O)c4ccccc4C)cc3n2)c(C)c1,/,/,/,-21.0%,/
COc1ccc(C(=O)OCCc2ccc(O)cc2)cc1,-0.5,-0.4%,?,5.01µM*,?
Nc1nc(Cl)nc2c1ncn2[C@H]1C[C@H](O)[C@@H](CO)O1,-0.7,6.9%,-2.9%,-56.0%,0.316µM*
Cc1ccc(CNC(=O)C2CCCN(S(=O)(=O)c3ccc4c(c3)oc(=O)n4C)C2)cc1 (centres undefined),/,/,/,-9.5%,/
NC1CCc2ccccc21 (centres undefined),/,/,/,3.8%,/
Cc1oc(-c2ccc(-c3ccccc3)cc2)nc1CN1CCN(CC(=O)N(C)C)CC1,0.4,1.1%,-2.7%,8.91µM*,5.4%
COc1ccc(CCNC(=O)CCn2c(=O)c3ccccc3n(Cc3ccccc3C)c2=O)cc1OC,/,/,/,6.9%,/
Cc1cc(C)nc(Nc2ccc(C(=O)O)cc2)n1,-0.5,-0.1%,5.2%,2.82µM*,-1.9%
O=C(Nc1ccc(-c2nc3ccccc3[nH]2)cc1)c1ccco1,-0.2,8.0%,?,?,-23.0%
O=c1oc2c(CN3CCOCC3)c(O)ccc2c2ccccc12,0.4,-4.3%,7.6%,14.1µM*,-1.8%
COCCCNC(=O)CSc1nc2nc(C)c(Cc3ccccc3Cl)c(C)n2n1,/,/,/,-3.1%,/
O=C(NC1CCCC1)c1cc(-c2ccccc2O)on1,3.4,3.5%,?,2.82µM*,1.2%
CCOc1ccc(OCc2ccc(C(=O)NCc3cccnc3)o2)cc1,0.3,1.9%,-3.6%,11.2µM*,-13.6%
O=C(c1cc2ccccc2[nH]1)c1cc2cc(O)ccc2[nH]1,/,/,/,36.1%,/
Cc1cccc(C)c1OCc1nc2ccccc2[nH]1,-1.9,0.4%[46.1 µM],14.0%,-3.1%,-10.8%
COc1ccc(CCNC(=O)c2ccc(Cl)cc2)cc1,4.1,5.1%,0.6%,16.3%,-1.1%
O=C(COC(=O)Cn1cnc2ccccc21)Nc1cc2c(cc1Cl)C(=O)c1ccccc1C2=O,-3.6,-1.2%,14.1%,?,5.01µM*
Cc1csc(SCc2nnc(-c3ccccc3Br)o2)n1,-0.2,-0.5%,?,?,3.1%
CCC(=O)C1CCCN(C(=O)CCc2nnc(-c3ccc(C(C)=O)s3)o2)C1 (centres undefined),0.7,6.2%,?,12.6µM*,-5.2%
CCOC(=O)c1cc(C(=O)Nc2ccc(C)c(F)c2)nn1C,4.1,2.3%,11.4%,10µM*,/
O=C(CC(NC(=O)c1ccccc1)c1ccccc1)OCc1nc(-c2cccc(Cl)c2)no1 (centres undefined),/,/,/,20.2%,/
Cc1cccc(-n2nc([N+](=O)[O-])c(=NC3CCN(Cc4ccccc4)CC3)n2O)c1,0.0,1.7%,14.1µM*,-67.8%,2.82µM*
COC(=O)c1cnc(SCc2ccc(Cl)cc2)n1C,-0.4,-0.6%,14.8%,11.2µM*,-1.0%
CCc1ccc(C(=O)NC2CCCCC2)s1,-2.6,/,?,3.55µM*,-9.7%
SMILES,IL2 activator,TCR act,p53 reactivation,BRCA1 expr up,uPA generation
C=CC[n+]1ccc(/C=C2\C=Cc3cc(C)ccc3N2CC)c2ccccc21,-0.6,5.6%,0.1%,-77.1%,2.51µM*
CCOC(=O)Cn1nc(N2CCN(c3ccc(F)cc3)CC2)ccc1=O,/,/,/,9.7%,/
O=C(Cn1cc(C(F)(F)F)cc(Cl)c1=O)NCCc1ccc(Cl)cc1Cl,-2.5,-3.1%,-3.5%,-0.4%,0.2%
COc1cccc(NC(=O)Nc2ccc3nc(C)c(C)nc3c2)c1,1.9,2.4%,/,?,0.9%
CCOC(=O)c1c(NC(=O)/C=C/C(=O)O)sc(C)c1-c1ccc(Cl)cc1,0.8,6.0%,-9.9%,-74.2%,8.91µM*
COc1ccc(CN(C)c2ccc(-c3nc(C)no3)cc2[N+](=O)[O-])cc1,/,/,/,-30.8%,/
CN(c1ccc(C(=O)NCc2cccs2)cc1)S(=O)(=O)c1ccccc1,1.7,-6.4%,6.9%,-19.0%,2.24µM*
OC1(C(F)(F)F)CC(c2ccc3ccccc3c2)=NO1 (centres undefined),1.3,7.5%,35.5µM*,?,9.2%
COc1ccccc1NC(=O)CSc1nnc(-c2ccoc2C)o1,0.1,-0.9%,?,7.94µM*,-10.1%
O=C(CCNS(=O)(=O)c1ccc2c(c1)CCCC(=O)N2)Nc1cccc(Cl)c1,/,/,/,35.9%,/
O=C(NC1CCCC1)C1CCCN1C(=O)Nc1ccccc1 (centres undefined),0.5,7.3%,2.1%,2.9%,-3.4%
COCCNC(=O)C1CC(c2ccc([N+](=O)[O-])cc2)=NO1 (centres undefined),0.8,7.4%,0.3%,8.8%,6.2%
COc1ccc(NC(=O)C(C)n2c(C)c3cnn(-c4ccccc4)c(=O)c3c2C)cc1Cl (centres undefined),/,/,/,-14.8%,/
Cc1cc(NC(=O)CN2C(=O)CSc3ccc(S(=O)(=O)N(C)C)cc32)ccc1Br,/,/,/,-7.9%,/
Cc1nc2c(ccc3nc(NC(=O)c4ccc5c(c4)OCCO5)sc32)s1,-0.7,17.7%,?,2.82µM*,-26.7%
Cc1cc(C)cc(N2C(=O)CSC23C(=O)N(CC(=O)NCCc2ccccc2)c2ccccc23)c1 (centres undefined),/,/,/,2.6%,/
Brc1cccc(-c2nnn3c2nc(NCc2ccc4c(c2)OCO4)c2ccccc23)c1,/,/,/,-10.2%,/
Cc1ccc(NC(=S)/C(C#N)=C2/Nc3ccccc3S2)cc1,-1.9,/,/,-84.5%,/
CCOc1ccc(NC(=O)CN2CCSc3ccc(S(=O)(=O)N4CCCC4)cc32)cc1,/,/,/,-27.0%,/
O=C(Nc1ccc2nc(-c3ccc4nc[nH]c4c3)[nH]c2c1)c1cccs1,-2.1,/,-1.3%,4.2%,4.7%
O=C(Nc1ccc2nc(-c3ccco3)c(-c3ccco3)nc2c1)N1CCCC1,/,/,/,22.6%,/
Brc1ccc(/C=C/C=N/Nc2nc3ccccc3s2)cc1,-3.4,/,2.9%,8.91µM*,-8.8%
COc1ccc(N(CC(=O)N2CCN(c3ccccc3)CC2)S(=O)(=O)c2c(C)nn(C)c2C)cc1,/,/,/,-9.7%,/
Clc1ccccc1-c1nc(-c2ccncc2)no1,2.0,3.6%,?,1.78µM*!,-1.0%
O=C(CN1C(=O)CCSc2ccccc21)Nc1ccc(C(F)(F)F)cc1,/,/,/,-9.9%,/
Cc1ccc(Nc2nnc(SCC(=O)NCCN3C(=O)CSC3=O)s2)cc1C,-2.2,1.1%[46.1 µM],?,29.2%,5.01µM*
COc1ccc(NC(=S)NC(=O)c2ccccc2Cl)cc1,-0.4,-9.1%,15.2%,12.6µM*,-9.2%
CSc1ccccc1OCc1cc(C(=O)NC2CCOC2)no1 (centres undefined),-1.3,-6.0%,?,12.6µM*,-8.6%
Cn1c(CNc2nc3ccccc3n2C)nc2ccccc21,-1.9,-0.8%,8.0%,10µM*,1.4%
